In all, about 320,000 compounds went through this assay and about 22,000 (6.9%) were called active. Not shown: some 27% with an inconclusive outcome. The list comes from a sample in which actives are over-represented; it also holds similar structures and randomly drawn compounds. Where a call stands in place of a potency, no number is given. Unmarked numbers belong to inactive results. The call rests on the fitted dose curve; in most records, active means well fitted inhibition curve with a large enough effect; inconclusive means small, poorly fitted or top-dose-only effect, or another doubt; inactive means no such curve, though single readings can be large or run the other way.
Assay: Primary qHTS for delayed death inhibitors of the malarial parasite plastid, 96 hour incubation
Conditions: P. falciparum luciferase reporter growth; series mostly up to 28.7 µM
Outline: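 Cell-based qHTS: luciferase-tagged P. falciparum in erythrocytes (2% hematocrit, 0.05% parasitemia final) incubated with compounds for 96 hours, 37 C, 5% CO2; luciferase detection reagent then added and luminescence measured.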
In the case of `CCCCN1Cc2c(nc3cc(-c4ccccc4)[nH]n3c2=O)C1=O`, the Potency was “inactive”.
For `COc1ccc(S(=O)(=O)N2CCCCC2)cc1Br`, the Potency was “inactive”.
For `Cc1ccc(-c2cc(C(=O)NN)n[nH]2)o1`, the Potency was “inactive”.
In the case of `COC(=O)C1=C(c2ccc(F)cc2OCc2ccccc2)C[C@@H]2CC[C@H]1N2C(=O)NCc1ccc2[nH]ccc2c1`, the Potency was 5.86 µM (active).
For `Cn1ncc(Br)c1C(=O)NC1CCCC1`, the Potency was “inactive”.
With `COc1ccc(N=Nc2ccc(O)c(P(=O)(c3ccccc3)c3ccccc3)c2)cc1` the Potency was “inactive”.
With `COc1ccc(NC(=O)NC2CC3CCCC(C2)N3Cc2ccccc2)cc1` (stereo unspecified) the Potency was “inactive”.
In the case of `CCc1ccccc1NC(=O)NCCN1CCCCC1`, the Potency was “inactive”.
With `COC(=O)N/N=C/c1ccc(/C=N/NC(=O)OC)cc1` the Potency was “inactive”.
For `CCCCn1c(SCC(=O)N2CCCC2=O)nc2cc(S(N)(=O)=O)ccc21`, the Potency was “inactive”.
For `CCCCN1CCNC1=S`, the Potency was “inactive”.
For `COc1ccc(-c2nnc(SCC(=O)Nc3cccnc3Cl)n2C)cc1`, the Potency was “inactive”.
In the case of `CC(C)(C)N(CC#CCC(O)(c1ccccc1)C1CCCC1)CCO` (stereo unspecified), the Potency was “inactive”.
In the case of `CC(C)OC(=O)c1ccc(COc2ccc3ccc(=O)oc3c2)o1`, the Potency was “inactive”.
With `CC(=O)Nc1ccc(NC(=O)CN2C(=O)COc3ccc(S(=O)(=O)N4CCCCC4)cc32)cc1` the Potency was “inactive”.
With `C/C(=N\NC(=S)NCc1ccccc1)c1ccc(Cl)cc1` the Potency was “inactive”.
In the case of `O=C(c1cc2cc(F)ccc2[nH]1)N1CCN(c2ccc(F)cc2)CC1`, the Potency was “inactive”.
With `O=C(Cc1ccc(Cl)cc1)NCc1nc(-c2ccccc2)no1` the activity change, negative = inhibition was -24.9% [at 1.15 µM].
In the case of `CCOc1ccc(-c2n[nH]c(C)c2-c2ccccn2)c(O)c1`, the Potency was “inactive”.
For `COC(=O)c1ccc(C)c(NC(=O)C2CC(=O)N(C3CCCC(C)C3C)C2)c1` (stereo unspecified), the Potency was “inactive”.
In the case of `CCCCC(=O)NNC(=S)NC(=O)C(c1ccccc1)c1ccccc1`, the Potency was “inactive”.
For `Cc1ccc(C(=O)N/C(=C\c2ccc(F)cc2)C(=O)NCCN2CCOCC2)cc1`, the Potency was 6.57 µM (active).
With `COC(=O)c1cn(C)c2ccc(S(=O)(=O)N3CC(C)CC(C)C3)cc2c1=O` (stereo unspecified) the Potency was 3.7 µM (active).
In the case of `C=C(C)COc1ccc(-c2ncncc2-c2ccc(OC)cc2)c(O)c1`, the Potency was “inactive”.
In the case of `CC(=O)OCc1cc2cc(C)ccc2[nH]c1=O`, the Potency was “inactive”.
For `CCC(C(=O)N1CCN(S(=O)(=O)c2sc(C(=O)O)c(C)c2C(=O)O)CC1)c1ccccc1` (stereo unspecified), the Potency was “inactive”.
With `CCOC(=O)N1CCN(Cc2nc(Cc3cccc(C(F)(F)F)c3)no2)CC1` the Potency was 9.28 µM (active).
In the case of `Cc1ccc(OCC(=O)N2CCN(S(=O)(=O)c3ccc(Cl)s3)CC2)cc1C`, the Potency was 9.28 µM (active).
For `O=C(O)c1ccccc1NC(=S)NC(NC(=O)c1ccccc1[N+](=O)[O-])C(Cl)(Cl)Cl` (stereo unspecified), the Potency was 13.1 µM (active).
For `O=C(CN1CCC(O)(c2cccc(C(F)(F)F)c2)CC1)NCCc1ccccc1`, the Potency was “inactive”.
For `O=C1CC(c2cccc(Br)c2)C2=C(CCCC2=O)N1` (stereo unspecified), the Potency was “inactive”.
For `COc1ccccc1NC(=O)CN(c1ccccc1OC)S(=O)(=O)c1ccccc1`, the Potency was “inactive”.
With `CN(C)CCCN1C(=O)CSC1c1ccc([N+](=O)[O-])cc1` (stereo unspecified) the Potency was “inactive”.
With `O=C(c1ccc(Oc2ccc(Cl)cc2)c([N+](=O)[O-])c1)N1CCCC1` the Potency was “inactive”.
In the case of `CC(=O)Nc1ccc(NC(=O)COc2ccc(-c3ccccc3)cc2)cc1`, the Potency was “inactive”.
In the case of `Cc1ccc(N(C(=O)CC2NC(=O)NC2=O)C2(C(=O)NC3CCCC3)CCCCC2)cc1` (stereo unspecified), the Potency was “inactive”.
For `COc1cc(C(=O)NNC(=O)c2ccc(S(=O)(=O)N3CCCCC3)cc2)cc(OC)c1OC`, the Potency was “inactive”.
In the case of `C=CCNC(=O)COc1coc(CN2CCN(Cc3ccccc3)CC2)cc1=O`, the Potency was 13.1 µM (active).
With `COc1cccc(OC)c1C(=O)Nc1ccc2c(c1)n(C)c(=O)n2C` the Potency was “inactive”.
With `CCC(CCC(C)C1CCC2C3CC=C4CC(O)CC[C@@]4(C)C3CC[C@@]12C)C(C)C` (stereo partly specified) the Potency was “inactive”.
With `NC1=NC[C@@H](Cc2ccc(O)cc2)N1CC1CCCCC1` the Potency was 2.33 µM (active).
With `O=C(CN(C(=O)c1csnn1)c1ccc(Br)cc1)NC1CCCC1` the Potency was “inactive”.
In the case of `COC(=O)C1=C(c2ccc(Cl)c(C(F)(F)F)c2)C[C@@H]2CC[C@H]1N2C(=O)NC1CC1`, the Potency was 5.86 µM (active).
For `COc1ccc2ccccc2c1/C=N/NC(=O)c1cc(C)[nH]n1`, the Potency was “inactive”.
For `CCOc1ccc(/C=N/NC(=O)C(C)Sc2ccccn2)cc1OCC` (stereo unspecified), the Potency was “inactive”.
In the case of `CC1CC(C)CN(S(=O)(=O)c2ccc(C(=O)NN3CCOCC3)cc2)C1` (stereo unspecified), the Potency was “inactive”.
In the case of `CCn1c(SCc2ccc(C)cc2)nnc1-c1nn(-c2ccccc2)ccc1=O`, the Potency was 7.38 µM (active).
For `COc1ccc(S(=O)(=O)NCC(c2ccc(C)cc2)N2CCN(C)CC2)cc1OC` (stereo unspecified), the Potency was “inactive”.
In the case of `COC(=O)Cc1ccc(OC(=O)C2CCN(S(=O)(=O)c3ccc(OC)c(OC)c3)CC2)cc1`, the Potency was “inactive”.
With `COc1cc(N=Cc2c(O)c3ccccc3oc2=O)c(OC)cc1Cl` the Potency was “inactive”.
In the case of `Cc1ccccc1Nc1c([N+](=O)[O-])ccc2nonc12`, the Potency was “inactive”.
With `Cc1nc2ccc(S(=O)(=O)NCC(=O)O)cc2s1` the Potency was 16.5 µM (active).
In the case of `Cc1ccc(N(NC(=O)C(C)(C)O)C(=O)c2ccccc2)cc1C`, the Potency was “inactive”.
With `O=C(CN1C(=O)COc2ccccc21)NCCN1CCc2ccccc2C1` the Potency was “inactive”.
In the case of `Nc1cccc(S(=O)(=O)Nc2ccc(SC(F)F)cc2)c1`, the Potency was “inactive”.
With `O=C(CN(c1ccc2c(c1)OCCO2)S(=O)(=O)c1ccccc1)Nc1ccc2c(c1)OCO2` the Potency was “inactive”.
With `O=C1CSc2ccc(S(=O)(=O)NCc3ccccc3)cc2N1` the Potency was “inactive”.
For `O=C(Nc1cccc(Cl)c1Cl)c1ccccc1NC(=O)C1CC=CCC1C(=O)O` (stereo unspecified), the Potency was 14.7 µM (active).
In the case of `CCc1ccc(C(=O)NN=C2CCCCCC2)s1`, the Potency was “inactive”.
In the case of `CC1(C)CC(=O)C(N=Nc2c(F)cccc2F)=C(O)C1`, the Potency was “inactive”.
For `O=C(CN1CCC(NC(=O)Nc2ccccc2)CC1)Nc1cccc([N+](=O)[O-])c1`, the Potency was “inactive”.
For `O=S(=O)(Nc1cccc(-c2ccc(N3CCOCC3)nn2)c1)c1ccc(Cl)c(Cl)c1`, the Potency was “inactive”.
With `Cc1cccc(NC(=O)CSCC(=O)Nc2nnc(C3CC3)s2)c1` the Potency was “inactive”.
In the case of `O=C(Nc1cccc(Cl)c1N1CCOCC1)c1cccnc1`, the Potency was 9.28 µM (active).
With `O=C(COC(=O)c1cnccn1)Nc1ccc(Cl)cc1C(F)(F)F` the Potency was “inactive”.
In the case of `CCOC(=O)c1c(CC(C)C)csc1/N=C/C1=C(O)CCCC1=O`, the Potency was “inactive”.

Source: PubChem BioAssay AID504834 (National Center for Advancing Translational Sciences (NCATS), 2011)
Potency means the concentration at half of the fitted maximal effect.
